Data from PMC12136788.
Numbering of substitutions follows the chain as printed. Whole data set: some 24,000 sequences, median “enrichment r” near 0.99, cut for the highest 2% near 3.7. Many of the other results were omitted from the sample, so the highest values are more common in it than they were.

T1: UNK ZnF1-3 (human, UniProt Q9C0B0 31-174)
T1 sequence: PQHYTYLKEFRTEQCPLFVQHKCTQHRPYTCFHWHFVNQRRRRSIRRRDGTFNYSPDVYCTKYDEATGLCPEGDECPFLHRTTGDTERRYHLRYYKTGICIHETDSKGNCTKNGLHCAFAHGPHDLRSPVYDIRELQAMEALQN

B1: 60597838_60597958_3500_3pUTR_ENSMUSG00000049323_ENSMUST00000056907|mouse|control|control (ssRNA)
RNA: GGGAGUUCUACAGUCCGACGAUCUUUUUGGGAGCUACUUCCUUAAUGAACCAGGAGCAGCUGCUACUGUCCUUCUGGAGGGCCAUGUGCCACCUCUGCUCAGCCCACAUCACACACUGCCCAGGGCUAUGUUGCAACUAUAACCAACAGAGGAUUGAGCAUCA
B2: chr17:45757878:45757879:+_ENSG00000108424_ENST00000290158|hu_hu|FALSE|FALSE (ssRNA)
RNA: GGGAGUUCUACAGUCCGACGAUCUGGCCUAGCUUCUACUAAUUUCAGUACAUCCUUCCCAAAUGCUGUACAUAAGUCCCCUAUUAGUCCAGCAGCACAAGCUACUACUCCAUCUGUGUGAUCCUCAUCUCCAGCAAUGUGGUCCAACAGAGGAUUGAGCAUCA
B3: chr19:16452684:16452685:+_ENSMUSG00000024639_ENSMUST00000025541|perfect_dup|FALSE|FALSE (ssRNA)
RNA: GGGAGUUCUACAGUCCGACGAUCGUUUAAGAACAGAAUCACAGAGGAGUUCUGGAACCAGGGGUAGGUGAUAAUUGUUCUAAAGAGUGCUUUGCUCUCCUCCAUGCGGUUCUCAUUGUCUGACUCCACAAGAACUUGAUCAUACAACAGAGGAUUGAGCAUCA
B4: chr5:128448638:128448639:+_ENSG00000066583_ENST00000173527|hu_mus|hu_hu_hu_mus_False|98_98 (ssRNA)
RNA: GGGAGUUCUACAGUCCGACGAUCGGCACUCGCCUUAAUUAGAUUCUGAAUUUCCUUGAACUUCGGGUGGUCUUUGUCAGCCACCAGCUGUAGGAGGACAGCCUCACUAGUGGUCACGAUGAUCCCAGUGCGGGCAAGACGCUCCAACAGAGGAUUGAGCAUCA
B5: chr17:57737884:57737885:+_ENSG00000141367_ENST00000269122|hu_mus|motif|central (ssRNA)
RNA: GGGAGUUCUACAGUCCGACGAUCGUUUCCCUGGGCGAAGAGAGCAUUAAAUUUCCGGGCAAAGAGUUCUUCAGCACCAGCGGAGUUGUUCCGCACAGCCAUUCUCAGAGCCAAGUCAGGAUUUUGUAGGACAUUGGUGAUAUACAACAGAGGAUUGAGCAUCA
B6: chr3:101400026:101400027:-_ENSG00000114391_ENST00000394077|hu_mus|FALSE|FALSE (ssRNA)
RNA: GGGAGUUCUACAGUCCGACGAUCCUACCACACUAGCGUUUCCCACCAACUCUGGGGGCAGAGACCUUCACAGGCUUCACAAUCUUUUGUUUAGGUGCUGCCUUUGUGGGGGCCUUGGCAGCAGCCAUUGCUGUCUUCUUUGAUCAACAGAGGAUUGAGCAUCA
B7: chr2:48026839:48026840:+_ENSG00000116062_ENST00000540021|hu_hu|hu_hu_hu_mus_False|18_58 (ssRNA)
RNA: GGGAGUUCUACAGUCCGACGAUCAUAGUGAGCCACUAGCGUCCUAAAUCUGGAACAGUGGCGGUCAUCCGAAAACUGACCUAUGAAAAACUUGCCCAGUGAAGUGUCCACAAAGCACACACCAUAUACACGAGUGUGACCAGACAACAGAGGAUUGAGCAUCA
B8: chr2:202488911:202488912:-_ENSG00000155755_ENST00000286196|hu_mus|hu_hu_hu_mus_False|8_98 (ssRNA)
RNA: GGGAGUUCUACAGUCCGACGAUCAUUGAAACAUUUUCAUAAUAUUGCAGUAGCAUUUCAGCAUUAUGUAACAAAAGCUCAAUUGUAAAUACAUGUAUCUUAUAAAAAUACACUUAAAAACACGAGUAAAAAUGGGAGGCGCCACAACAGAGGAUUGAGCAUCA
B9: chr15:91426070:91426071:+_ENSG00000140564_ENST00000268171|hu_mus|FALSE|FALSE (ssRNA)
RNA: GGGAGUUCUACAGUCCGACGAUCGGCAGCCAUGGGAAGGGCAGGGUGGGUGUGGGCAUGAGAAGGUCAAGGGUCCAGCUGCUACCCCCAUUAAAAAUACAAAAAAAAAAAAAAAAAAGAAUCAGCAUCUAAAGUGAAUAAUCACAACAGAGGAUUGAGCAUCA
B10: chr7:108213676:108213677:+_ENSG00000128590_ENST00000249356|hu_hu|FALSE|FALSE (ssRNA)
RNA: GGGAGUUCUACAGUCCGACGAUCUCCAUGAAAUCUAUUUUCAGUCUGUACUGUAUGCUGAUUGGUAGAGUCAAAACCACUAAAAGAAAACAUUUUCUCCAUAUCUUCAAACAUGUCAUCAAAUAAUCCACCUCCAAAAGAAAACAACAGAGGAUUGAGCAUCA
B11: chr5:67446008:67446009:+_ENSMUSG00000037736_ENSMUST00000038188|mus_mus|motif|central (ssRNA)
RNA: GGGAGUUCUACAGUCCGACGAUCGCCCCCAAGGGUAAGUAACACAAAUGUCUCCGGGAAUACAGUAUAUAUUAUCAGACGGGUGUCUUUGCAUUAAAAAAAAAAAAAGUUAUAGUUCAGAGUCAGAACUCGCUGGGGUAUCUACAACAGAGGAUUGAGCAUCA
B12: chr5:32794366:32794367:+_ENSMUSG00000014956_ENSMUST00000015100|mus_mus|FALSE|FALSE (ssRNA)
RNA: GGGAGUUCUACAGUCCGACGAUCAGAAGAGAGCCAGCUAUCCAAGGCUUGUCAAAAAGGAUUCUCAUGUUCUGUGAAUCUAAAAACAAACAAACAACAAAAACCCCAAAAAACAAAACCAAUGCAGGUGAGGGUAAUACCAGACAACAGAGGAUUGAGCAUCA
B13: chr10:70744696:70744697:+_ENSG00000165732_ENST00000354185|hu_hu|motif|central (ssRNA)
RNA: GGGAGUUCUACAGUCCGACGAUCUUAAAUUAGAAAAUAUUUUCUUUGUAGAAAAUAGUAAAAAUUAUAACAUUUACCAAGCGGACCCAACAAGUUCAUUUAAACCAAAAAGUAGCUAAAUACAUUAUACAUUUAUAAAUACAGCAACAGAGGAUUGAGCAUCA
B14: chr4:95690885:95690886:+_ENSMUSG00000028572_ENSMUST00000156910|mus_mus|mus_mus_mus_hu_False|78_88 (ssRNA)
RNA: GGGAGUUCUACAGUCCGACGAUCUUUAGAAAAUGUUAAAUACCAUGAGCAUGCUAAGUAAUUUUAAUAUUUUAUUUUACCAGAAGUCACAGGCAAGCAGACACUACAAGAAUAUAUGAAAAUGAAACUCAACAAUAUAACUGUCAACAGAGGAUUGAGCAUCA
B15: 35171164_35172336_3352_CDS_ENSMUSG00000029104_ENSMUST00000080036|mouse|control|control (ssRNA)
RNA: GGGAGUUCUACAGUCCGACGAUCGGGGGCACUCGCUGCUAGCAAGUUUCCAGCCAAAAUCAAGGCAUCCUGAUGGGCUGAGAGAUCCAGUGGGAACCAAGCUGAUGAAAGCAAGGUGAGAAUCAUGGAGGCCAUCCCAACAGUCAACAGAGGAUUGAGCAUCA
B16: 131763144_131763264_1223_3pUTR_ENSMUSG00000079037_ENSMUST00000091288|mouse|control|control (ssRNA)
RNA: GGGAGUUCUACAGUCCGACGAUCUCACCUUGUACUCUGGGUACAAGUCAGGGGAUACACCAGUAUUUAUUCACUAGACCAAAACAAAGCCCCAACUAGCCAGCAGUUAUUUGGUGUUAUAUUCUUAUUGGCCCGGUGUUAGCACAACAGAGGAUUGAGCAUCA
B17: chr16:23113652:23113653:+_ENSMUSG00000022884_ENSMUST00000115341|mus_mus|FALSE|FALSE (ssRNA)
RNA: GGGAGUUCUACAGUCCGACGAUCCCACAAGUAUAUUAUUAAAUGAUAGAGAACAUCUAAUACAACCAUUUCUACAUAACUAGUAAAUGAAUUUCUAAGAAAAAAAGAUUUUACAGACCCCAUCUUUUAUACCCACCCCCAACACAACAGAGGAUUGAGCAUCA
B18: chr1:182620099:182620100:+_ENSMUSG00000058729_ENSMUST00000085803|mus_mus|motif|central (ssRNA)
RNA: GGGAGUUCUACAGUCCGACGAUCAACAACAAAGCUUUUAUAAAUUAUGAUAAAUUAAAAUAUUUAUUAUUAUAAUUGAUCGGUAGAACCAUGUCCCACUGUCAGUAUAUGAAACAUACACUUAAGUCCGUGUUUCCCAUCUGUCAACAGAGGAUUGAGCAUCA
B19: chr5:67446008:67446009:+_ENSMUSG00000037736_ENSMUST00000038188|mus_mus|FALSE|FALSE (ssRNA)
RNA: B11 RNA with G80U, G81A

Target: T1, UNK ZnF1-3
Experiment: nsRBNS (natural sequence RNA bind-n-seq); RBNS binding buffer (assumed for nsRBNS): 25 mM Tris pH 7.5, 150 mM KCl, 3 mM MgCl2, 0.01% Triton X-100, 500 ug/ml BSA, 20 U/ml SUPERase-In, 4 C; UNK is unkempt and MSI1 is Musashi-1; names of the RNAs are library labels; protein concentration not given here; high values mean tight binding

Binder | binding signal [enrichment R]
B1 | 0.845
B2 | 1.02
B3 | 0.726
B4 | 0.728
B5 | 2.06
B6 | 0.756
B7 | 1.26
B8 | 0.677
B9 | 19.6
B10 | 1.22
B11 | 3.48
B12 | 1.31
B13 | 3.65
B14 | 3.29
B15 | 1.2
B16 | 0.474
B17 | 3.96
B18 | 7.41
B19 | 5.07
